Compound activity: PubChem BioAssay, several laboratories
ABCB6 inh 2: ABCB6 transporter inhibitors, primary screen, K562-ABCB6 cells, flow cytometry, MLPCN library; K562-ABCB6 porphyrin accumulation, 1 h; stronger effect = lower value; 0.19% of 360,000 active; fluorescence ratio to DMSO, % at 10 µM; AID 602162, 2011; ATP-binding cassette sub-family B member 6 (Homo sapiens), Q9NP58;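 active means fluorescence ratio to DMSO below 75%, the collection mean minus 3 SD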;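 further: signal is porphyrin accumulated inside mitochondria; 100% equals median channel fluorescence of DMSO control wells; lower ratio means ABCB6 inhibition with less porphyrin fluorescence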
CendR NRP1 mod: modulators of CendR peptide binding to NRP-1, primary screen, biochemical, fluorescence polarization, uHTS; FAM-RPARPAR peptide binding to NRP-1; inhibition, % at 25 µM; 0.85% of 360,000 active; AID 602438, 2012;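 active means inhibition or corrected inhibition above about 18%, plus a signal ratio from 0.5 to 1.5, limit read from the data, passing the limit was not always enough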
ARNT-TACC3 inh: disruptors of ARNT/TACC3 protein interaction, primary screen, biochemical, AlphaScreen, single concentration | Transforming acidic coiled-coil-containing protein 3 (Homo sapiens), Q9Y6A5 | 0.66% of 390,000 active | AID 623870, 2012 | AlphaScreen His-ARNT PAS-B/GST-TACC3 binding, luminescence; TACC3 fragment carries E629A point mutation | inhibition, % at 9.99 µM;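 active means mean inhibition of replicates at least 50% and at least half of replicates each reaching 50%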;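 further: 0% = complete ARNT plus TACC3 wells and 100% = ARNT alone without TACC3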
hiPSC survival: enhancers of single-cell hiPSC survival, primary screen, ATPlite luminescence | 100% = ROCK inhibitor wells, 0% = DMSO | survival enhancement, % at 20 µM | 0.044% of 360,000 active | AID 602274, 2012; in the data active means survival enhancement above about 18%;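 further: cells exposed to compounds for 16 hours before the ATP read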
INS-1E GSIS act: GLuc luminescence reporter in INS-1E cells, primary screen for activators of glucose-dependent secretion of insulin; INS-1E GLuc reporter insulin secretion, 2-3 h; activation, % at 16.6 µM; 0.61% of 370,000 active;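 active means lowest replicate activation of at least 40%, so every replicate reaches that level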;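 further: 0% = median of neutral control wells and 100% = median of IBMX positive control wells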
* hit, by the source's call; . = no result shown. Hits are enriched below; roughly 1.8% of the tested compounds scored in any of these assays.

SMILES	ABCB6 inh 2	CendR NRP1 mod	ARNT-TACC3 inh	hiPSC survival	INS-1E GSIS act
COCCCNC(=S)N/N=C/c1ccc(O)cc1O	99.0	-7.2	84.2*	2.6	-21.2
Cc1noc(C)c1S(=O)(=O)Nc1ccc2c(c1)C(=O)N([C@@H](C)CO)C[C@@H](C)[C@H](CN(C)S(C)(=O)=O)OCCCC[C@@H](C)O2	.	.	-1.4	.	-4.4
C[C@H](NC(=O)C[C@@H]1CC[C@H]2[C@H](COc3ccc(NS(=O)(=O)c4ccc(Cl)cc4)cc3C(=O)N2C)O1)c1ccccc1	.	.	.	.	-2.4
COc1ccc(C2/C=C\CN(C(=O)C3CCCC3)CC(=O)N2Cc2ccc(F)cc2)cc1 (stereo not given)	103.0	12.4	42.6	-3.6	-14.7
CC(=O)Oc1ccc(Cl)cc1/C=C/c1ccc2ccccc2n1	98.0	-13.9	-15.6	-1.6	52.7*
COc1ccc(C(=O)C2CCCN(Cc3cccn3-c3nccs3)C2)cc1OC (stereo not given)	99.0	4.8	8.9	0.1	80.8*
CCCNC(=O)NS(=O)(=O)c1ccc(Cl)cc1	89.0	0.1	-0.1	2.4	.
Cc1cccc(-c2cccc3[nH]c4c(c23)CCN2C(=O)[C@H]3[C@H](C)ON(C)[C@H]3C[C@@H]42)c1	.	.	.	.	9.4
COC(=O)C1=C(C)NC(=S)NC1c1cccc(OC)c1 (stereo not given)	.	.	.	.	43.8*
CC(C)NC(=S)N/N=C/c1cccnc1	100.0	37.4*	-3.0	-0.4	.
C1CCC(C(CC2CCCCN2)C2CCCCC2)CC1 (stereo not given)	96.0	10.0	6.2	-3.8	103.6*
COc1ccc(-n2c(CNC(=O)c3cccs3)n[nH]c2=S)cc1	99.0	31.3*	-3.9	-1.2	4.0
CCCC(C)(C)C(=O)N1CCC1(C)C(=O)NS(=O)(=O)c1ccc(Cl)cc1 (stereo not given)	98.0	0.8	.	-1.0	42.2*
O=C(Nc1ccccc1F)N1CC(=O)N2[C@@H](CO)[C@H](c3ccc(-c4ccc(F)cc4)cc3)[C@@H]2C1	.	.	.	.	-15.2
Cc1ccc(NC(=S)NNC(=O)Cn2nc([N+](=O)[O-])cc2C)cc1	102.0	9.3	-8.9	-2.5	.
COc1ccc2nc(SCC(=O)Nc3ccccc3)[nH]c2c1	101.0	-1.0	-0.6	1.0	-18.6
CCC(CN(C)C)Oc1cc(NCc2ccccc2)c2ncn(C(C)C)c2c1 (stereo not given)	139.0	10.3	51.3*	-3.3	.
O=C(CN1CC(=O)Oc2ccccc21)OCC(=O)c1cccc(Br)c1	100.0	-19.0	73.3*	-1.2	.
Cc1ccc(O)c(-c2cc(C(=O)Nc3ccc(S(=O)(=O)Nc4nc(C)cc(C)n4)cc3)[nH]n2)c1	101.0	28.9*	-8.3	-1.3	0.1
COc1ccc([C@H]2CC(=O)C=C(c3ccc(C(=O)O)cc3)C2)cc1OC	104.0	15.0	3.2	4.7	90.9*
O=C(NC1CCCC1)c1ccc(COCC(F)(F)F)o1	103.0	7.4	-13.1	1.5	2.4
COC(=O)c1ccc2c(c1)NC(=O)C(N(CC(C)C)CC(C)C)S2 (stereo not given)	102.0	11.5	1.1	-0.6	45.8*
Clc1ccc(-c2ccnc(Oc3cc(Cl)ccc3Cl)n2)cc1	97.0	-14.8	-6.7	-2.7	85.0*
COc1ccc(C2=Nn3c(nnc3-c3ccccc3Cl)SC2)cc1OCC1CC1	102.0	-0.3	5.3	-0.5	39.4
O=C1C=C(c2ccc(F)c(Cl)c2)C[C@@H](c2ccc(F)cc2)C1	98.0	24.5*	-0.2	0.6	-6.8
CCn1c(SCC(=O)Nc2cc(C)on2)nc2sc3c(c2c1=O)CCCC3	99.0	-0.9	0.6	3.0	7.7
CCC1=C(OC(=O)N(CC)CC)N2C(=O)OC(=NCC(=O)OC)[C@]2(C)[C@H]2C1=CC[C@H]1C(=O)N(CC)C(=O)[C@H]12	92.0	35.4*	-0.6	-0.5	-2.3
